Compounds without any hit were thinned out: in the full panel of roughly 83,000, 20% have a hit.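 Activity criterion: percent growth below 10, measured after cells in 96-well plates were exposed to a single compound concentration for 48 hours.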 Activity calls are given as the source filed them.
Tests used:
Experiment in all cases: NCI-60 one-dose screen, 48 h (100 = growth as untreated, 0 = no growth, -100 = all killed)
Conditions in all cases: 10 µM unless noted
T-47D breast = test system: T-47D breast
BT-549 breast = test system: BT-549 breast
MDA-MB-435 melanoma = test system: MDA-MB-435 melanoma
SW-620 colon = test system: SW-620 colon
MCF7 breast = test system: MCF7 breast
HCT-116 colon = test system: HCT-116 colon
HCC-2998 colon = test system: HCC-2998 colon
KM12 colon = test system: KM12 colon

Measured: growth

O=C1Nc2ccc(Cl)cc2/C1=C/c1ccc(OCc2ccc(F)cc2)cc1
inactive: T-47D breast 102% | BT-549 breast 107% | MDA-MB-435 melanoma 93% | SW-620 colon 102% | MCF7 breast 84.6% | HCT-116 colon 88.5% | HCC-2998 colon 102% | KM12 colon 98.8%

COCCOc1ccc(-c2csc(NC(C)=O)n2)cc1NS(=O)(=O)c1cccc2c(N(C)C)cccc12
inactive: T-47D breast 67.7% | BT-549 breast 105% | MDA-MB-435 melanoma 105% | SW-620 colon 111% | MCF7 breast 85% | HCT-116 colon 88.2% | HCC-2998 colon 113% | KM12 colon 97.1%

CC1COc2c(N3CCN(C)CC3)c(F)cc3c(=O)c(C(=O)N/N=C/c4cc[nH]c4)cn1c23 (stereo not given)
active: SW-620 colon -46.4% | MCF7 breast -5.35% | HCT-116 colon -80.1%
inactive: T-47D breast 47.2% | BT-549 breast 59.5% | MDA-MB-435 melanoma 12.2% | HCC-2998 colon 22.6% | KM12 colon 46.4%

NS(=O)(=O)c1ccc(Nc2nc(N/N=C/c3ccc(C(F)(F)F)cc3)nc(Nc3ccccc3)n2)cc1
active: HCT-116 colon 9.73%
inactive: T-47D breast 31.3% | BT-549 breast 48.9% | MDA-MB-435 melanoma 19.9% | SW-620 colon 54.8% | MCF7 breast 10.3% | HCC-2998 colon 53.1% | KM12 colon 21.7%

O=C(/C=C1\C=CN(CCCCCCF)c2ccccc21)n1ccc2ccccc21
inactive: T-47D breast 82% | BT-549 breast 103% | MDA-MB-435 melanoma 108% | SW-620 colon 104% | MCF7 breast 88.4% | HCT-116 colon 84.8% | HCC-2998 colon 107% | KM12 colon 100%

O=C(O)CNS(=O)(=O)c1ccc(Oc2ccc(S(=O)(=O)NCC(=O)O)cc2)cc1
inactive: T-47D breast 95.5% | BT-549 breast 115% | MDA-MB-435 melanoma 106% | SW-620 colon 102% | MCF7 breast 93.2% | HCT-116 colon 103% | HCC-2998 colon 105% | KM12 colon 98.4%

CC(=O)Nc1cccc(-n2cnc3cc(-c4ccc(O)cc4)ccc32)c1
inactive: T-47D breast 27.7% | BT-549 breast 49.2% | SW-620 colon 19.4% | MCF7 breast 31.4% | HCT-116 colon 20.8% | HCC-2998 colon 79.6% | KM12 colon 20.6%
active: MDA-MB-435 melanoma -17.7%

CCOc1ccc2nc(NC(=O)Nc3ccccc3C)sc2c1
inactive: T-47D breast 47.7% | BT-549 breast 53.8% | SW-620 colon 29.2% | MCF7 breast 27.7% | HCT-116 colon 39.8% | HCC-2998 colon 81.4% | KM12 colon 40.7%
active: MDA-MB-435 melanoma -11.1%

Oc1ccccc1-c1nnc(SCc2ccc(O)c3ncccc23)n1-c1ccccc1
inactive: BT-549 breast 25.2% | MDA-MB-435 melanoma 14.4% | SW-620 colon 14.9% | HCT-116 colon 12.6% | HCC-2998 colon 29% | KM12 colon 15.4%
active: T-47D breast 6.93% | MCF7 breast 3.11%

O=C(Nc1cccc(Cl)c1)Nc1nc2ccc(-c3cccc4ccccc34)cc2s1
inactive: T-47D breast 11.2% | BT-549 breast 102% | MDA-MB-435 melanoma 54.3% | SW-620 colon 43.7% | MCF7 breast 58.3% | HCT-116 colon 27% | HCC-2998 colon 57.3% | KM12 colon 23%

CC(=O)c1ccc(NC(=O)COc2ccc(C3SCC(=O)N3c3ccc(Br)cc3)cc2)cc1 (stereo not given)
inactive: T-47D breast 88.7% | BT-549 breast 95.7% | MDA-MB-435 melanoma 102% | SW-620 colon 110% | MCF7 breast 89.6% | HCT-116 colon 91% | HCC-2998 colon 103% | KM12 colon 98.2%

COc1ccc(-c2nc3cc(Cl)c(Cl)cc3n2CC(=O)N=Nc2c(O)[nH]c3ccc(Br)cc23)cc1
active: T-47D breast -52.7% | BT-549 breast 3.05% | MDA-MB-435 melanoma -59.1% | SW-620 colon -54.6% | MCF7 breast -11.6% | HCT-116 colon -31.5% | HCC-2998 colon -25.9% | KM12 colon 5.77%

COc1cc(/C=N/n2cnc3oc(-c4ccccc4)cc3c2=N)cc(CN2CCN(C)CC2)c1O
inactive: T-47D breast 99.4% | BT-549 breast 120% | MDA-MB-435 melanoma 98.6% | SW-620 colon 101% | MCF7 breast 89.3% | HCT-116 colon 80.6% | HCC-2998 colon 108% | KM12 colon 87.2%

CN1CCN(c2ccc3c(c2)nc(NNC(=O)c2ccncn2)c2cccn23)CC1
inactive: T-47D breast 32.7% | BT-549 breast 45.2% | MDA-MB-435 melanoma 27.5% | SW-620 colon 22.8% | MCF7 breast 17.6% | HCT-116 colon 23.6% | HCC-2998 colon 22.3% | KM12 colon 17.4%

C=CCn1c(SCC(=O)Nc2cccc(C(=O)/C=C/c3cccc([N+](=O)[O-])c3)c2)nc2ccccc2c1=O
inactive: T-47D breast 79.1% | BT-549 breast 111% | MDA-MB-435 melanoma 98.4% | SW-620 colon 62% | MCF7 breast 33.2% | HCC-2998 colon 101% | KM12 colon 104%
active: HCT-116 colon 8.94%

COc1ccc([C@H]2[C@H](O)C(=O)N2c2cc(OC)c(OC)c(OC)c2)cc1
inactive: T-47D breast 70.2% | SW-620 colon 20.3% | MCF7 breast 12.4% | HCC-2998 colon 16.3% | KM12 colon 18.8%
active: BT-549 breast -2.44% | MDA-MB-435 melanoma -12.9% | HCT-116 colon 0.54%

O=c1c2c(O)cccc2oc2c3c(cc(O)c12)O[C@H]1OC=C[C@@H]31
inactive: T-47D breast 57.4% | BT-549 breast 95.2% | MDA-MB-435 melanoma 83.3% | SW-620 colon 78.1% | HCT-116 colon 86.6% | HCC-2998 colon 63.8% | KM12 colon 82.4%
active: MCF7 breast 8.3%

Cc1cc(=O)n2nc(-c3cn(C)c4ccc(Cl)cc34)sc2n1
inactive: T-47D breast 50.8% | BT-549 breast 108% | MDA-MB-435 melanoma 99% | SW-620 colon 97.6% | MCF7 breast 14.5% | HCT-116 colon 86.3% | HCC-2998 colon 102% | KM12 colon 94.1%

NC(=O)C(=Cc1ccc(Cl)cc1)C(N)=O
inactive: T-47D breast 45.2% | BT-549 breast 58.1% | MDA-MB-435 melanoma 69.6% | SW-620 colon 52.2% | MCF7 breast 34.4% | HCT-116 colon 52.2% | HCC-2998 colon 85.7% | KM12 colon 85.2%

CN1C(=O)/C(=C/C=C/c2ccco2)SC1=S
inactive: T-47D breast 63% | BT-549 breast 55.1% | MDA-MB-435 melanoma 95.8% | SW-620 colon 104% | MCF7 breast 24.2% | HCT-116 colon 54.4% | HCC-2998 colon 99.2% | KM12 colon 91.3%

c1ccc(-c2c(-c3ccccc3)[n+](Cc3ccc4ccccc4c3)c(-c3ccccc3)n2Cc2ccc3ccccc3c2)cc1
active: T-47D breast -60.9% | BT-549 breast -87.1% | MDA-MB-435 melanoma -93.9% | SW-620 colon -81.7% | MCF7 breast -72.9% | HCT-116 colon -74.8% | HCC-2998 colon -90.3% | KM12 colon -82.9%

CC[C@H](C)[C@H]1NC(=O)[C@@H]([C@H](O)C(C)C)NC(=O)[C@@H](C)N(C)C(=O)[C@H](C)N(C)C(=O)[C@H](CC(C)C)NC(=O)[C@H](CC(C)C)N(C)C(=O)[C@H](C)N(C)C1=O
inactive: KM12 colon 16%
active: T-47D breast -6.92% | BT-549 breast -4.47% | MDA-MB-435 melanoma 5.17% | SW-620 colon 5.6% | MCF7 breast 1.66% | HCT-116 colon 1.42% | HCC-2998 colon 2.12%

CCOC(=O)/C(F)=C/C1CC1CCc1cccc(C(F)(F)F)c1 (stereo not given)
inactive: T-47D breast 108% | BT-549 breast 113% | MDA-MB-435 melanoma 103% | SW-620 colon 102% | MCF7 breast 95% | HCT-116 colon 110% | HCC-2998 colon 109% | KM12 colon 99.1%

CCN(CC)CCCC(C)NCC(=O)NC(c1ccc2c(c1)OCO2)c1cc(Cl)c2cccnc2c1O (stereo not given)
inactive: T-47D breast 40.1% | BT-549 breast 79% | SW-620 colon 24.2%
active: MDA-MB-435 melanoma 8.56% | MCF7 breast 7.35% | HCT-116 colon 7.29% | HCC-2998 colon -11.4% | KM12 colon 9.46%

C/C(Cc1ccc(Cl)cc1)=C(/c1ccccc1)c1ccc(OCCN)cc1
inactive: T-47D breast 101% | BT-549 breast 95.3% | MDA-MB-435 melanoma 95.1% | SW-620 colon 102% | MCF7 breast 99.9% | HCT-116 colon 102% | HCC-2998 colon 99% | KM12 colon 103%

C#CCOc1ccc(C(Nc2ccc(OC)cc2)c2nnnn2C2CCCCC2)cc1 (stereo not given)
inactive: T-47D breast 94.1% | BT-549 breast 99.6% | MDA-MB-435 melanoma 101% | SW-620 colon 98.3% | MCF7 breast 91.7% | HCT-116 colon 88.7% | HCC-2998 colon 101% | KM12 colon 102%

CS(=O)(=O)c1ccc(-c2nn(-c3ccccc3)cc2/C=N/NC(=O)c2ccncc2)cc1
inactive: T-47D breast 90.8% | BT-549 breast 97.1% | MDA-MB-435 melanoma 85.4% | SW-620 colon 102% | MCF7 breast 93.8% | HCT-116 colon 107% | HCC-2998 colon 102% | KM12 colon 90.7%

O=C(COc1ccc(C2SCC(=O)N2c2ccccc2)cc1)c1ccccc1 (stereo not given)
inactive: T-47D breast 81.5% | BT-549 breast 92% | MDA-MB-435 melanoma 103% | SW-620 colon 104% | MCF7 breast 88.3% | HCT-116 colon 94.8% | HCC-2998 colon 102% | KM12 colon 99.4%

O=C(COc1ccc(C2SCC(=O)N2c2ccc(F)cc2)cc1)c1ccccc1 (stereo not given)
inactive: T-47D breast 89.8% | BT-549 breast 93.4% | MDA-MB-435 melanoma 103% | SW-620 colon 116% | MCF7 breast 81.7% | HCT-116 colon 94.3% | HCC-2998 colon 106% | KM12 colon 92.4%

NC(=O)N1N=C(c2cc3ccccc3oc2=O)CC1c1cn(-c2ccccc2)nc1-c1ccc(Cl)cc1 (stereo not given)
inactive: T-47D breast 25.1% | BT-549 breast 68.7% | MDA-MB-435 melanoma 47.4% | SW-620 colon 35.5% | MCF7 breast 25.4% | HCT-116 colon 26.7% | HCC-2998 colon 57% | KM12 colon 34.5%
